The values that follow come from ChEMBL document CHEMBL3988442, “University of Dundee, Small-Polar-MMV Screening Library” (2021).

SMILES strings stand for the structures.

This experiment is filed under the species Homo sapiens. The experiment is described as follows: To identify inhibition of the IFN signalling (Jak-Stat) pathway via expression of an eGFP reporter gene under the control of an IFN-stimulated response element (ISRE) containing MxA promoter. Conditions: 30 µM. It counts as functional. On the set-up: scale not given: direction of the effect not stated beside the values. A general note: Reporter assays use an easily measured gene product as a stand-in for the process of interest.
As for `CCn1nc(C)c(CNC(=O)c2cn(CC3CCCO3)nn2)c1C` (centres undefined), the Percent Effect was 6.98%.

Regarding `CN1CCCc2cc(CNC(=O)c3ccc(NC4CC4)nc3)ccc21`, the Percent Effect was -2.19%.

With `Cc1ccc(CNC2CCCc3c2cnn3C)s1` (centres undefined), the Percent Effect came out at 9%.

With `Cc1nc(CN2CCN(CC(=O)Nc3c(C)cccc3C)CC2)no1`, the Percent Effect is -5.46%.

Turning to `CC(=O)N1CCC(C(=O)c2cc(C)cnc2N)CC1`, the Percent Effect is 17.4%.

As to `CC(=O)N1C[C@H](NC(=O)c2cscn2)[C@@H]2OCCC[C@@H]21`, the Percent Effect was -9.35%.

As to `NC(=O)COc1ccc(CNCc2ccc(F)cc2F)cc1`, the Percent Effect was -28.4%.

In the case of `CCCNC(=O)CN1CCN(Cc2csc(C(C)(C)C)n2)CC1`, the Percent Effect came out at 20.3%.

Take `CCN1CC2(CCNCC2)COc2ccccc2S1(=O)=O`: the Percent Effect was found to be 2.26%.

For the molecule `Cc1ccccc1CSc1nc(N)cc(N2CC[C@@H](O)C2)n1`, the Percent Effect came out at 28.7%.

On to `O=C1CC2(CCN(CCO)CC2)CN1Cc1cc(F)cc(F)c1`, for which the Percent Effect was -13.2%.

As to `O=C(c1csc(-c2cccs2)n1)N1CCCC1Cn1cccn1` (centres undefined), the Percent Effect is -2.06%.

In the case of `CS(=O)(=O)N1CCC(Oc2ccc(C(=O)N3CCSCC3)cc2Cl)CC1`, the Percent Effect came out at 25.7%.

For the molecule `CCc1nnc2n1CCN(Cc1csc(-c3cnn(C)c3)n1)C2`, the Percent Effect was -7.26%.

Regarding `CN(C)C(=O)CNC(=O)c1ccc(Cl)cc1F`, the Percent Effect is 15.7%.

Regarding `Fc1ccc(-c2cnc(CN3CCCC3Cn3cccn3)o2)cc1` (centres undefined), the Percent Effect is 24.8%.

In the case of `Cc1cccnc1NCCNC(=O)[C@H]1CNC[C@@H](C(=O)N2CCCC2)C1`, the Percent Effect is -27.6%.

Turning to `Cc1cnc(NC(=O)c2ccc(-n3ncc(C#N)c3N)cc2)s1`, the Percent Effect stood at 29%.

Take `NCc1cnn(-c2ccccc2C(=O)NCCCn2ccnc2)c1`: the Percent Effect stood at 4.01%.

As for `CN(Cc1cnn(C)c1)C(=O)NC1CCN(Cc2ccccn2)CC1`, the Percent Effect came to 15.9%.

In the case of `CC(C)C(NC(=O)NCC1(CO)CC1)c1nnc2n1CCC2` (centres undefined), the Percent Effect came to 10.4%.

As for `COc1ccccc1CN(C)c1nccc(-c2cn(C)nc2C)n1`, the Percent Effect worked out at 34.9%.

As for `COc1ccc(CNC(=O)Nc2cccnc2N2CCCC2)cc1O`, the Percent Effect came out at 7.88%.

As to `Cn1ncc2c1CN(Cc1cccnc1)CC2COCC1CC1` (centres undefined), the Percent Effect is -15.1%.

For the molecule `COc1ccc(OC)c(CNCCc2cc(F)cc3c2OCOC3)c1`, the Percent Effect was determined as 4.72%.

Turning to `CS(=O)(=O)NCCCN1CCCC1c1ccccc1` (centres undefined), the Percent Effect is -31.1%.

Turning to `CN1CCOC(CNCc2cccc(OCC(F)(F)F)c2)C1` (centres undefined), the Percent Effect came to 0.0497%.

As for `Cc1cnn(CCNCc2csc(-c3cccs3)n2)c1`, the Percent Effect stood at 0.0858%.

Turning to `CCn1cnnc1CNC(=O)NC(C)c1cccs1` (centres undefined), the Percent Effect came to 10.1%.

`CC(C)Nc1nc(N2CCOCC2)nc2c1CN(CC(=O)N(C)C)CC2`: the Percent Effect was 15.8%.

In the case of `O=C(NCCCO)C1CC(=O)N(c2n[nH]c3cccc(F)c23)C1` (centres undefined), the Percent Effect is 2.36%.

For the molecule `Cn1cc(CN2C[C@@H]3COC[C@@H](C(=O)N4CCCCO4)[C@@H]3C2)cn1`, the Percent Effect turned out to be 3.52%.

Consider `O=C1CC(c2ccccc2)c2snc(C(=O)O)c2N1` (centres undefined), for which the Percent Effect is 1.29%.

For `CCc1nc(C(=O)N2CCCC2)nn1-c1ccccc1Cl`, the Percent Effect was determined as 4.97%.

As to `Cc1ccc(Nc2nccc(C3CN(CC(N)=O)C3)n2)nc1`, the Percent Effect turned out to be 10.7%.

With `O=C(NCCCn1cccn1)N1CCCC1c1ccncc1` (centres undefined), the Percent Effect is 25.4%.

Turning to `CCC1CN(CC(=O)Nc2sccc2C#N)CCO1` (centres undefined), the Percent Effect was -2.35%.

Take `CCc1n[nH]c(C2CN(C(=O)c3cnc[nH]3)CCO2)n1` (centres undefined): the Percent Effect was determined as 1.28%.

Take `O=C(NCC1CCCO1)c1c(-n2cnnn2)sc2c1CCC2` (centres undefined): the Percent Effect is -12.3%.
